Screening results as filed in PubChem BioAssay.
ASM inhibitor: inhibitors of human secretory acid sphingomyelinase. Potency, µM (titrated, usually from 57.5 µM), actives largely listed as inhibitors. hit rate 0.006% among 340,000. placental ASM, HMU-PC fluorogenic substrate, 60 min. P17405. AID 504937; active = well fitted inhibition curve with a large enough effect; inconclusive = small, poorly fitted or top-dose-only effect; inactive = no such curve, though single readings can be large or run the other way
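Fluorescence read-out (Ex 386 nm, Em 447 nm) after stopping the reaction at pH 10. Enzyme: ASM from human placenta; substrate HMU-PC0, 9 uM final; 60 min, 37 °C. Compound preincubation 10 min, ambient temperature.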
TSHR antag: antagonists of human thyroid stimulating hormone receptor. TSHR-expressing cells, TSH-stimulated cAMP HTRF, 2 h; active compounds read low. activity change, negative = inhibition, % at 11.5 µM. hit rate 0.2% among 330,000. AID 504810;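 active = activity change below a set negative limit, meaning inhibition stronger than a set level, cut at about -70% in these data; inconclusive = activity change between two set negative limits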
Target sequence (P16473 whole entry, looked up): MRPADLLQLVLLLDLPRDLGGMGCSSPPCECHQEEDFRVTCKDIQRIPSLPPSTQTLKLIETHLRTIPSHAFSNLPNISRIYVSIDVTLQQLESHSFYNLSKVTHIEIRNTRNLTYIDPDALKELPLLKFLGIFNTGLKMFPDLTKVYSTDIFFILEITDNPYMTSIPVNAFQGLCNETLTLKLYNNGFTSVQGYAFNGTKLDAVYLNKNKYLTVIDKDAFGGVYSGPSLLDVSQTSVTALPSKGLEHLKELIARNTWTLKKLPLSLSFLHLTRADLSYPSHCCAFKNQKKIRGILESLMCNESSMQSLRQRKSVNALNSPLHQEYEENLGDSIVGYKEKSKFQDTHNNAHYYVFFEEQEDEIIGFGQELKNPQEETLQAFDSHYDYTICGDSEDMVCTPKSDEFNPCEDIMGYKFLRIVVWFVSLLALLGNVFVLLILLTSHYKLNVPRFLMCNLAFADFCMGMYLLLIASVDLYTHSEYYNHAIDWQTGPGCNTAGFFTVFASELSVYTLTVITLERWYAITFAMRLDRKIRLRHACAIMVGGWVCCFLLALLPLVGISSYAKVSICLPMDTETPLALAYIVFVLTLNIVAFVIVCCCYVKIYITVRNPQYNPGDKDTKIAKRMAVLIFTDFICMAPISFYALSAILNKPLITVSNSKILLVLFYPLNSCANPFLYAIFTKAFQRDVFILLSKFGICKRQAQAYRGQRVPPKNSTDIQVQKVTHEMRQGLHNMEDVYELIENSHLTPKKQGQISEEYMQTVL
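Competitive HTRF cAMP read-out (cryptate anti-cAMP antibody, cAMP-d2; 30 min, room temperature) in freshly harvested TSHR cells. Compounds added before TSH at EC80 (4nM final), followed by 2 hours' incubation at 37 deg C.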
BCR signal inh: chronic active BCR signaling inhibition; ABC-DLBCL IkBa-CBG/CBR reporter, luminescence ratio, 4 h; Potency, µM (titrated, usually from 46.1 µM), hits mostly inhibitors; hit rate 0.05% among 340,000; AID 493014; active = well fitted inhibition curve with a large enough effect in the signal ratio, with a control signal flat, not every such curve was filed as active; inconclusive = small, poorly fitted or top-dose-only effect, or effect the other way, or a change in a side signal; the % refers to the signal ratio
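Compounds up to 46 uM were incubated four hours with TMD8 cells whose green CBG68 luciferase is fused to IkappaBalpha; red CBR luminescence normalised the signal, and concentration-effect curves were fitted to fusion, red and ratio data.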
Six1-Eya2 blk: inhibitors of human Six1/Eya2 interaction; Q15475+O00167; AlphaScreen GST-Six1/His-Eya2 binding, biochemical; active compounds read low; activity change, % (concentration not given with the values); hit rate 0.56% among 360,000; AID 651725
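Compounds are tested against tagged Six1 and Eya2 proteins bridged by glutathione donor and nickel acceptor beads; after a one-hour incubation at 37 °C without light, AlphaScreen emission is recorded.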
CtBP-E1A blk: CtBP/E1A binding inhibition; AID 651724; AlphaScreen GST-E1A/His-CtBP binding, 1536-well; active compounds read low; activity change, % (test concentration not listed); hit rate 0.49% among 340,000
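Protein mix (5X: 125 nM each GST-E1A, His-CtBP) was incubated with pinned compound 2 h at 37 deg C in dark, in 50 mM Tris pH 8.0 buffer with 300 mM NaCl. Glutathione donor and nickel acceptor beads followed; AlphaScreen signal read after 1 h.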
A number is an active result; i = inactive; ? = inconclusive; nt = no result given; [ ] = remark or other dose. Rows were chosen to be rich in hits. Some 0.85% of all compounds tested hit in one or more screens of this group. Cut-off read from the data, not from the text of the source, unless noted: active = activity change below about -65%; inconclusive = mostly about -30% to -63%; inactive = weaker than that.

SMILES | ASM inhibitor | TSHR antag | BCR signal inh | Six1-Eya2 blk | CtBP-E1A blk
COc1ccc(CCNc2nc(-c3ccncc3)cs2)cc1OC | i | i | i | i | i
Cc1c(CC(=O)NCC(=O)O)c(=O)oc2cc3occ(-c4ccccc4)c3cc12 | i | i | i | ? | i
O=C(CSc1nncn1-c1ccccn1)Nc1cccc(Cl)c1 | i | i | i | i | i
Cc1sc2nc(-c3ccncc3)[nH]c(=O)c2c1-c1ccccc1 | nt | i | i | nt | nt
COc1ccc(-c2nc(-c3ccccc3)c(-c3cccs3)[nH]2)cc1OC | i | i | ? | ? | i
O=C(N/N=C/C(Cl)=C/c1ccccc1)c1cnccn1 | i | i | i | ? | -92
CCCCC(=O)NC(c1ccc(N(CC)CC)cc1)c1ccc2cccnc2c1O (stereo not drawn) | i | i | i | ? | -78.1
CN(CC(=O)Nc1ccccc1Cl)C(=O)COC(=O)c1nc(Cl)c(Cl)c(Cl)c1Cl | i | -89 | ? | i | i
Oc1ccc2ccccc2c1N=Nc1ccc(F)cc1 | i | i | i | ? | i
CCOC(=O)c1ccc(CN(Cc2ccc(F)cc2)S(=O)(=O)c2ccc(F)c(C(=O)Nc3c(C)cccc3C)c2)cc1 | nt | nt | i | nt | nt
COc1ccc(C(=O)Nc2ccccn2)cc1S(=O)(=O)N1CCOCC1 | i | i | ? | i | i
Cc1ccc(N2NC(=O)/C(=C/c3ccc(-c4ccc(Cl)c(C(=O)O)c4)o3)C2=O)cc1C | i | i | ? | i | i
CC(C)(C)NC(=O)CCN(/N=C/c1ccncc1)C1=NS(=O)(=O)c2ccccc21 | i | i | i | -68 | -82
O=C(N/N=C/C(Cl)=C/c1ccccc1)c1ccco1 | i | i | ? | i | ?
Cc1cc(C(=O)N/N=C/c2c(C)[nH]n(-c3ccccc3)c2=O)n[nH]1 | i | i | i | -90.5 | -93.8
CCOC(=O)c1ccc2c(c1)N(Cc1ccc(F)cc1Cl)C(=O)c1ccccc1S2 | nt | nt | i | nt | nt
Cc1cc(NC(=O)CSc2ccc3nnc(-c4cccs4)n3n2)no1 | i | i | i | ? | -67.6
O=C(COc1ccccc1/C=C1\SC(=S)NC1=O)Nc1ccc(F)cc1 | i | ? | i | i | -85
COc1cc(-c2cc3nc(NCCc4ccncc4)ccn3n2)cc(OC)c1OC | nt | nt | nt | i | i
CC1=C(C(=O)Nc2ccccc2)C(c2ccc(Cl)cc2)n2c(s/c(=C/c3cccc(OCC(=O)O)c3)c2=O)=N1 (stereo not drawn) | 25µM | i | ? | i | i
COc1ccc2nc(C)cc(SCC(=O)N/N=C/c3ccc(O)c(O)c3)c2c1 | i | i | ? | -72 | -72
CCCCN(c1ccccc1)S(=O)(=O)c1cc2c3c(c1)C(C)C(=O)N3CCC2 (stereo not drawn) | nt | nt | i | nt | nt
COc1cccc(/C=N\NC(=O)C2C(=O)NCC2c2ccccc2)c1O (stereo not drawn) | i | i | i | -86.5 | -89.8
CN(Cc1ccccc1)C(=O)CN1C(=O)CSc2ccc(S(=O)(=O)N3CCOCC3)cc21 | nt | nt | i | nt | nt
O=C(CSCC(=O)NN=Cc1ccccc1O)NN=Cc1ccccc1O | i | nt | nt | -82.6 | i
SMILES | ASM inhibitor | TSHR antag | BCR signal inh | Six1-Eya2 blk | CtBP-E1A blk
O=C(CSc1nnc2c(n1)[nH]c1ccccc12)Nc1ccc(S(=O)(=O)Nc2ncccn2)cc1 | i | i | ? | -76.0 | nt
CCc1ccc(NS(=O)(=O)c2cc3[nH]c(=O)c(=O)[nH]c3cc2C)cc1 | i | -140 | i | i | nt
Cc1nn2c(=S)[nH]nc2[nH]c1=O | i | i | ? | i | i
Cc1cnc2c(c1SCC(=O)Nc1ccc(F)cc1F)c(=O)n(C)c(=O)n2C | nt | nt | i | nt | nt
CCCCNC(=O)c1sc(=S)n2c1[nH]c(=O)c1ccccc12 | i | -73.9 | i | i | i
O=C(Cn1cnc2ccccc21)N/N=C/C(Br)=C/c1ccccc1 | i | i | i | i | -83.4
CSCCC(NS(=O)(=O)c1ccc2c(c1)oc(=O)n2C)C(=O)N1CCN(c2cc(Cl)ccc2C)CC1 (stereo not drawn) | nt | nt | i | nt | nt
N#Cc1c([N+](=O)[O-])cc([N+](=O)[O-])cc1S(=O)(=O)Cc1ccccc1 | i | -81 | ? | ? | i
O=C(CSc1nc(=O)[nH]c2c1CCC2)NCc1ccc(Cl)cc1 | nt | nt | i | nt | nt
O=C(O)CCSc1nc2ccccc2n1Cc1ccccc1 | i | -116.6 | i | i | i
Cc1ccc(C)c(CN2C(=O)N(c3cc(Cl)ccc3C)S(=O)(=O)c3ccccc32)c1 | nt | nt | i | nt | nt
Cc1c(CCC(=O)N[C@@H](C)C(=O)O)c(=O)oc2cc3occ(-c4ccccc4)c3cc12 | i | i | i | ? | -77
O=C(CSc1cccc2cccnc12)N/N=C/c1cccc(O)c1 | i | i | ? | i | nt
Cc1[nH]n(-c2ccccc2)c(=O)c1/C=N/Nc1nncc(-c2ccccc2)n1 | i | i | i | -91.3 | -91.3
CCOC(=O)c1c(S(=O)(=O)NCC(=O)N2CCN(c3cccc(Cl)c3)CC2)c(C)n(C)c1C | nt | nt | i | nt | nt
CCCn1c(SCCC(=O)O)nc2ccccc21 | i | i | i | i | i
O=C(NC1CCCCC1)c1sc(=S)n2c1[nH]c(=O)c1ccccc12 | i | -83.4 | ? | i | i
COc1ccc2nc(C)cc(SCC(=O)N/N=C/c3cccc4ccccc34)c2c1 | i | i | ? | i | i
O=C1NCCCC1C(=O)N/N=C/c1ccccc1O (stereo not drawn) | i | i | i | ? | -71.5
CCC(Sc1nc2cc(OC)c(OC)cc2c(=O)n1Cc1ccc(Cl)cc1)C(=O)NCCOC (stereo not drawn) | nt | nt | i | nt | nt
CN(C)c1nc2c(Br)c(Br)c(Br)c(Br)c2[nH]1 | nt | i | nt | nt | nt
O=C(N/N=C/C(Cl)=C\c1ccccc1)c1ccco1 | i | i | ? | i | -77
COc1cccc2c(SCC(=O)N/N=C/c3ccccc3)cc(C)nc12 | i | i | i | i | i
COc1ccc(N=Nc2nc(-c3ccccc3)c(-c3ccccc3)[nH]2)cc1 | ? | i | i | -70 | i
NC(=O)NC(=O)CC1S/C(=N/N=C2/NC(=O)CS2)NC1=O (stereo not drawn) | i | i | i | -78.4 | ?
SMILES | ASM inhibitor | TSHR antag | BCR signal inh | Six1-Eya2 blk | CtBP-E1A blk
Cc1ccc(C)c(S(=O)(=O)N2CCCOC2CNC(=O)C(=O)NCCC2=CCCCC2)c1 (stereo not drawn) | i | ? | i | i | i
COc1cc2nc(N3CCCN(C)CC3)nc(NC3CCN(Cc4ccccc4)CC3)c2cc1OC | nt | i | nt | nt | nt
CC(C)C(=O)NC(c1ccco1)c1ccc2cccnc2c1O (stereo not drawn) | i | i | ? | -93.1 | -90.8
Cc1cccc(-c2csc(N3CCC(C(N)=O)CC3)n2)c1 | nt | i | nt | nt | nt
COc1ccc2c3c(c(=O)oc2c1)C1O[C@](c2ccsc2)(Cc2cc(C#N)ccc21)O3 | nt | nt | i[9.22 µM] | nt | nt
CCOC(=O)C1CCN(C2=C(NS(=O)(=O)c3ccc(Cl)cc3)C(=O)c3ccccc3C2=O)CC1 | i | i | i | ? | -81
Cc1sc2nc(-c3ccccn3)[nH]c(=O)c2c1-c1ccccc1 | i | i | ? | ? | -83.3
NC(=O)c1ccc(Oc2cccc3cccnc23)c([N+](=O)[O-])c1 | i | i | i | ? | i
COc1cc(/C=C(\C#N)C(=O)NC(C)C)ccc1OCc1ccc(C(=O)O)cc1 | i | i | ? | i | -73.2
CC(NC(=O)Nc1nnc(C(F)(F)F)s1)(C(F)(F)F)C(F)(F)F | i | -94 | i | i | i
